# Laboratory results: PubChem BioAssay AID430 (Sanford-Burnham Center for Chemical Genomics, 2006)
# Hit rate of the full screen: of about 63,000 compounds, about 1,100 (1.7%) were called active. This excerpt belongs to a sample that is enriched for actives. Results with a measured potency or affinity are listed apart. Values without a mark were called inactive. Rule as the data show it: active = cytotoxicity above about 50%; inactive = the rest.
# Test: HPDE-C7 pancreatic duct cell viability loss – fluorescence, HTS (AID 430);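 also: cells exposed to compound for 48 hours before viability readout; 0% = vehicle and 100% = reference cytotoxic drug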
# Conditions: HPDE-C7 pancreatic duct cells viability, at 10 µM, stronger effect = higher value
row,Compound,cytotoxicity
1,Cc1ccc(/C=c2/sc3nnc(-c4ccccc4Cl)n3c2=O)o1,69.7% (active)
2,CC(=O)Nc1ccc(-c2cn3ccsc3n2)cc1,10.2%
3,COCc1nc(-c2cc(OC)c(OC)c(OC)c2)no1,-19%
4,COc1ccc(C)cc1NC(=O)C1CCCN(S(=O)(=O)c2cnc[nH]2)C1 (stereo unspecified),11.5%
5,Cn1nnc(NC(=O)c2ccc(C(C)(C)C)cc2)n1,-6.6%
6,C=CCOC(=O)c1[nH]c2c(c1C)C(=O)CC(c1ccco1)C2 (stereo unspecified),74.9% (active)
7,CCCN(CCO)Cc1cccc(Cl)c1,6.6%
8,Cn1c(=O)c2c(nc(N3CCCCC3)n2CCSc2nc3ccccc3o2)n(C)c1=O,-14.5%
9,c1ccc(Nc2c3c(nc4ncnn24)CCC3)cc1,-24.1%
10,CCn1c(SCC(=O)N(Cc2ccccc2)C2CCS(=O)(=O)C2)nc2ccccc2c1=O (stereo unspecified),-7.3%
11,COc1ccc(C(=O)c2ccc(OC)c(OC)c2)cc1OC,-8.6%
12,N#Cc1cn(Cc2ccccc2)c2ccccc12,6.7%
13,OCC(CO)(CO)N=Cc1cc(Br)ccc1O,8.1%
14,CC1CCCN(S(=O)(=O)c2ccc(NC(=O)c3cccc(-n4cnnn4)c3)cc2)C1 (stereo unspecified),18.2%
15,O=C(O)C1C2CCC(C2)C1C(=O)Nc1nc2ccccc2s1 (stereo unspecified),-5.1%
16,Cc1cc2ccccc2n1CCNC(=O)c1ccc(S(=O)(=O)N2CCOCC2)cc1,-3.1%
17,Clc1ccccc1-c1nnc2sc(-c3ccco3)nn12,-6.1%
18,COc1ccc(-c2nnc(NC(=O)c3ccc(S(=O)(=O)N4CCCc5ccccc54)cc3)o2)cc1,53.1% (active)
19,Cc1cccc(-n2c(SCC(=O)Nc3nonc3C)nnc2-c2ccoc2C)c1,-16.1%
20,Cc1cccc(Nc2nc(N)nc(CN3CCN(c4ccccc4)CC3)n2)c1,-13.2%
21,CC(=O)Nc1ccc(S(=O)(=O)NCC(C)NS(=O)(=O)c2ccc(NC(C)=O)cc2)cc1 (stereo unspecified),-20%
22,c1ccc2[nH]c(CSc3nnc(-c4ccncc4)o3)nc2c1,3.2%
23,Cc1[nH]nc2c1C1(CCN(C(=O)c3ccccc3)CC1)C(C#N)=C(N)O2,-19.1%
24,OCC1OC(n2nc3ccccc3n2)C(O)C(O)C1O (stereo unspecified),-4.3%
25,CC(C)c1nc2sc3c(NCc4ccco4)ncnc3c2c2c1COC(C)(C)C2,-10.3%
26,Cc1ccc(-c2noc(CCC(=O)NCCCN3CCN(c4ccc(F)cc4)CC3)n2)cc1,-1.5%

row,Compound,cytotoxicity
1,O=C(NC1CCCc2ccccc21)C1CCCO1 (stereo unspecified),2%
2,COc1cccc(-c2cc(C(F)(F)F)nc(N3CCN(c4ccccc4)CC3)n2)c1,72.4% (active)
3,COc1cccc2sc(Nc3nnc(-c4ccccc4Cl)o3)nc12,52.9% (active)
4,C/C(=C\c1ccco1)C1C(C#N)=C(N)OC2=C1C(=O)CC(C)(C)C2 (stereo unspecified),-2%
5,COC(=O)c1ccc2c(=O)n(CCC3=CCCCC3)c(SCC(=O)N3CCCC3)nc2c1,-13.9%
6,COc1ccccc1N1CCN(Cc2cccc(OC)c2OC)CC1,3.3%
7,Cn1cccc1C(=O)OCc1cc(Cl)cc2c1OCOC2,1.1%
8,Cc1cccc(N2CCN(c3nnnn3-c3ccccc3)CC2C)c1 (stereo unspecified),0.6%
9,Cc1nn2c(-c3ccc(Cl)cc3Cl)nnc2s1,-9.3%
10,Cc1cc(N2CCN(C(=O)c3ccco3)CC2)n2nc(C)c(-c3ccccc3)c2n1,7.9%
11,O=C(COc1cnc2ccccc2n1)NCCC1=CCCCC1,-1.1%
12,Cc1cccc(-c2nc(CS(=O)CC(=O)NC3CCCC3)c(C)o2)c1 (stereo unspecified),10.3%
13,COc1ccc(C2(CNC(=O)c3ccc(Br)o3)CCOCC2)cc1,-0.2%
14,COC(=O)c1ccc(OC(=O)c2ccc(OC)c(OC)c2)c(OC)c1,4.3%
15,C=C(C)c1cccc(C(C)(C)NC(=O)N2CCOCC2)c1,7.9%
16,Cc1nn(CCCC(=O)N2CCc3ccccc3C2)c(=O)c2cc3sccc3n12,-7.2%
17,O=C(Cc1ccccc1)N1CCCC1c1ccccc1 (stereo unspecified),-22.3%
18,Cc1ccccc1OCC(=O)Nc1ccc(N2CCN(S(C)(=O)=O)CC2)cc1,-2%
19,COC(=O)Cc1cc(=O)n(-c2nc3ccccc3[nH]2)[nH]1,-3%
20,Cc1ccc(NC(=O)Nc2ccc3c(c2)N(C)C(=O)CS3)nc1,-4.8%
21,CCNC(=O)CCC(=O)Nc1cc(Cl)ccc1C,-6.9%
22,CN(Cc1ccccc1)S(=O)(=O)c1ccc(C(=O)Nc2nnc(C3CC3)o2)cc1,28.3%
23,O=C(NCc1cccs1)c1cc2ccccc2o1,-2.4%
24,COCCCNC(=O)CCCn1c(=O)[nH]c2ccccc2c1=O,-15.8%
25,COc1cc(NC(=O)Cc2nn(C)c(=O)c3ccccc23)cc(OC)c1,19.8%
26,COCCNC(=O)c1c(N)n(-c2cccc(C)c2)c2nc3ccccc3nc12,9.2%

row,Compound,cytotoxicity
1,O=S(=O)(c1ccc2ccccc2c1)N(CC(O)CN1CCOCC1)c1ccccc1 (stereo unspecified),-8%
2,Cc1onc(-c2ccccc2)c1C(=O)Nc1cccc2nsnc12,-11.7%
3,CCOC(=O)c1[nH]c(C)c(C(=O)Nc2ccc(Cl)cc2)c1C,-8.4%
4,CC(C)c1[nH]nc2c1C(c1cccnc1)C(C#N)=C(N)O2 (stereo unspecified),-15.1%
5,Cc1ccc(-c2nn3c(C)nnc3s2)cc1NC(=O)c1ccc(Br)o1,-10.8%
6,Cc1ccccc1N(C)S(=O)(=O)c1ccc2[nH]cc(C(=O)NCC3CCCO3)c(=O)c2c1 (stereo unspecified),-13.7%
7,Cc1ccccc1S(=O)(=O)Cc1ccc(C(=O)N2CCN(C3CCCCC3)CC2)o1,-7%
8,COc1cc(OC)c(C(=O)COc2ncnc3ccccc23)c(OC)c1,-5.8%
9,COc1ccccc1NC(=O)C1(C)Cc2ccccc2C(=O)O1 (stereo unspecified),10.1%
10,CCCOc1ccccc1C1CC(=O)Nc2cc3c(cc21)OCCO3 (stereo unspecified),63% (active)
11,COCCn1c(SCC(=O)Nc2nnc(C)s2)nnc1-c1cc2ccccc2cc1O,7.4%
12,COc1ccccc1-c1nnc2n1N=C(C)CS2,-3.3%
13,CN1CCN(C2=NC3(CCCC3)C(C#N)C(=O)N2)CC1 (stereo unspecified),23.5%
14,CCc1c(C)nc2ncnn2c1NCCc1ccc(OC)cc1,64.9% (active)
15,O=C1CC(c2cccc(Cl)c2)Cc2nc(N3CCN(c4ccccc4)CC3)ncc21 (stereo unspecified),51.4% (active)
16,Cc1ccccc1Cn1c(=O)n(CCCC(=O)NCc2ccco2)c(=O)c2ccccc21,-24.1%
17,COc1ccc(CNC(=O)c2cc(-c3ccc(OC)c(OC)c3)on2)cc1,1%
18,O=C(c1cc(-c2ccccc2)nc2ccccc12)N1CCN(c2ccccn2)CC1,17.1%
19,CCCc1nc(N2CCCC2)c(C#N)c2c1CCCC2,51.6% (active)
20,Cc1cccc(OCCCC(=O)Nc2ccc3c(c2)OCO3)c1,34%
21,O=C(CCC1CCCC1)N1CCN(C(=O)COc2ccccc2)CC1,8.2%
22,COc1ccc(C(CNC(=O)Cc2cc(OC)c(OC)c(OC)c2)N2CCCC2)cc1 (stereo unspecified),-31.8%
23,CCN(c1cccc(C)c1)S(=O)(=O)c1ccc2c(c1)CCN2C(C)=O,46.6%
24,COc1ccc(NC(=O)CNc2cccc(C#N)c2)cc1Cl,2.9%
25,O=C1C(=C2CCCCC2)SC(=S)N1Cc1ccco1,60.9% (active)
26,O=C(COC(=O)C1COc2ccccc2O1)NC(=O)NC1CCCC1 (stereo unspecified),-11.8%

row,Compound,cytotoxicity
1,CCN(CC)c1ccc(/C=N/n2nnnc2N)c(O)c1,-2.7%
2,COc1ccc(CCNC(=O)COc2nsnc2N2CCOCC2)cc1OC,-12.4%
3,CCOC(=O)c1ccccc1NC(=O)Cn1c(-c2nonc2N)nc2ccccc21,67.8% (active)
4,Nc1c(C(=O)NC2CCCC2)sc2nc(-c3cccs3)ccc12,10.5%
5,Cn1nc(-c2ccc(Cl)cc2)c2cc(C(=O)NCCCN3CCCC3)sc21,69.7% (active)
6,CCCCCCOC(=O)C(C#N)c1nc2ccccc2nc1N1CCCCC1 (stereo unspecified),-47.4%
7,COc1ccc(-c2nc(CS(=O)CC(=O)NCc3ccco3)c(C)o2)cc1OC (stereo unspecified),2.9%
8,CCc1nc(N2CCOCC2)c(C#N)c2c1CCCC2,7.3%
9,Cc1nn(CCC(=O)O)c2nc(-c3cccnc3)cc(C(F)(F)F)c12,-17.9%
10,O=C(CCN1CCc2ccccc2C1)Nc1cccc(F)c1,3.9%
11,CCSC1=C(C#N)C2(CCCCC2)C(C#N)=C(N)N1,-4.6%
12,Fc1ccc2[nH]c3c(N4CCN(c5ccccc5)CC4)ncnc3c2c1,10.8%
13,CCOc1ccc2[nH]c(=O)c(CN(Cc3ccco3)C(=O)c3cccc(F)c3)cc2c1,78% (active)
14,COc1ccc(C(=O)CSc2nnc(-c3ccc(S(=O)(=O)N4CCOCC4)cc3)o2)cc1,56.1% (active)
15,N#CC1=C(N)S[C@H](C(=O)C23CC4CC(CC(C4)C2)C3)[C@H]1c1ccncc1,-14.7%
16,CC(=O)Nc1ccc(NS(=O)(=O)c2ccc(Cl)c(C(=O)O)c2)cc1,0.9%
17,CC(=O)O[C@H]1C(=O)[C@]2(C)[C@H]([C@H](OC(=O)c3ccccc3)[C@]3(O)C[C@H](OC(=O)[C@H](O)[C@@H](NC(=O)c4ccccc4)c4ccccc4)C(C)=C1C3(C)C)[C@]1(OC(C)=O)CO[C@@H]1C[C@@H]2O,72% (active)
18,CCOC(=O)c1ccc(N=c2sc(C(=O)OC)cc(=O)n2C2CC2)cc1,23.6%
19,CCCn1nc(NC(=O)c2cccs2)c2cc3cc(OC)ccc3nc21,-7.4%
20,Clc1ccc(Cn2ncc3c(NCc4ccco4)ncnc32)c(Cl)c1,51.5% (active)
21,O=C(c1ccc(F)cc1)c1ccc(N2CCCC2)cc1,-17.7%
22,Cc1ccc2[nH]c3c(c2c1)CN(C(=O)CN1CCCc2ccccc21)CC3,55.8% (active)
23,CC(=O)c1c(C)[nH]c(C(=O)N2CCN(c3ncccn3)CC2)c1C,2.1%
